A1 inh = inhibitors of the anti-apoptotic protein A1, read as caspase activation. MEF A1-2A-BIM cells, Caspase-Glo 3/7 luminescence, 3 h; percent of clofoctol response, vehicle zero. caspase activation, % (test concentration not listed). actives 0.066% (n = 330,000). AID 2462;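 active means over half of replicate activation scores above 10%, or exactly half above 10 with the replicate mean above 10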
697 NFkB inh = inhibitors of the PMA/ionomycin-induced NF-kB reporter in 697 B cells; 697 B-cell NF-kB luciferase reporter, 16 h; inhibition, % at 4 µM; actives 0.33% (n = 330,000); AID 435022; in the data active means inhibition above about 35%
NTR1 ag = activates human neurotensin receptor 1. P30989. NTR1-U2OS beta-arrestin-GFP spot imaging, agonist mode. activation, % at 20 µM. actives 0.17% (n = 330,000). AID 493036;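 active means activation at or above 40% of the spot to cytoplasm intensity ratio, with at least 20 cells analyzed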;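 further: 0% = DMSO without peptide and 100% = 100 nM NTR1 peptide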
Target sequence (P30989 whole entry, looked up): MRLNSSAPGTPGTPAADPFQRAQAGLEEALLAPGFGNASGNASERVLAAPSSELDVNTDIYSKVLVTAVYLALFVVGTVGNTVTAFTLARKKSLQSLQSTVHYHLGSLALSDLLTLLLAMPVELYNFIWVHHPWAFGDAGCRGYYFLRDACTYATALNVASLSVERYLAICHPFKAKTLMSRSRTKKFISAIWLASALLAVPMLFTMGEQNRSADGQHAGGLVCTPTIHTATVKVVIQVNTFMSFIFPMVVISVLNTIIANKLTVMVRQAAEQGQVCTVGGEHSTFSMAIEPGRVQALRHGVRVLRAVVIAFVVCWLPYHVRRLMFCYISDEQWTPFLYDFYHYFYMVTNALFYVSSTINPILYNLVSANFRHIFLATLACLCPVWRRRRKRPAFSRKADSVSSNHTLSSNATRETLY
Jurkat NFkB inh = inhibitors of the PMA/ionomycin-induced NF-kB reporter in Jurkat cells; inhibition, % at 4 µM; AID 435003; actives 0.53% (n = 330,000); PMA/ionomycin-induced NF-kB luciferase reporter, luminescence; in the data active means inhibition above about 50%
Beta apoptosis = beta cell apoptosis inhibition | INS-1E cytokine-induced death, ATP luminescence, 48 h; percent of positive-control rescue, neutral wells zero | protection from apoptosis, % (concentration not given with the values) | actives 0.8% (n = 300,000) | AID 435005;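 active means Every replicate reaches about 75%, or at least half do and their mean reaches it too, limit read from the data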;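 further: 0% = cytokine-treated negative control wells and 100% = positive control rescue; higher means more ATP so stronger rescue from cytokine killing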
Mdm2 MdmX PPI = disrupts the human Mdm2-MdmX interaction | SaOS-2 split-luciferase Mdm2/MdmX complementation, luminescence | inhibition, % at 8 µM | actives 3% (n = 330,000);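 active means inhibition of at least 50% at 8 µM in the primary screen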
Mdm2 MdmX conf = confirmation of human Mdm2/MdmX interaction inhibitors; shares compounds with Mdm2 MdmX PPI; Mdm2-MdmX binding, luminescent assay; inhibition, % at 8 µM; actives 55% (n = 10,000); AID 489028; in the data active means inhibition above about 40%
FLuc counter = counter-screen for Mdm2/MdmX inhibitors: full-length luciferase; shares compounds with Mdm2 MdmX PPI; SaOS-2 full-length luciferase counterscreen, luminescence; inhibition, % at 8 µM; actives 77% (n = 6,200);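 active means mean inhibition at 8 µM reaching about 37%, which flags the compound as non-specific, limit read from the data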;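 further: p53-null SaOS-2 cells with luciferase driven by a doxycycline-inducible promoter; compound on cells about two nights before reading with doxycycline added after day one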
An asterisk follows results filed as active; · = no result given. A selection: hits, their analogues and other compounds. The true share with any hit is near 3.8%.

SMILES	A1 inh	697 NFkB inh	NTR1 ag	Jurkat NFkB inh	Beta apoptosis	Mdm2 MdmX PPI	Mdm2 MdmX conf	FLuc counter
CN(C)CCCN(C(=O)c1ccc(C(=O)c2ccccc2)cc1)c1nc2cc3c(cc2s1)OCCO3	-1	-22	9	-76	0	53*	39	87*
CC(C)(C)c1ccc2c(c1)OC(C(=O)N/N=C\c1ccncc1)CO2 (centres undefined)	0	0	3	-7	2	-35	·	·
Cc1ccc(C(=O)Nc2nc(-c3ccccn3)cs2)s1	-3	-83	2	0	95*	58*	76*	35
N/C(=N\OC(=O)c1ccc(F)cc1)c1nonc1N	-8	15	4	16	-1	12	·	·
O=S(=O)(NCC(c1cccs1)N1CCc2ccccc2C1)c1ccccc1 (centres undefined)	1	4	3	6	·	19	·	·
CN(C)CCCN(C(=O)c1cc(-c2cccs2)nc2ccccc12)c1nc2ccc(F)cc2s1	0	14	38	18	6	100*	57*	68*
Cc1cccc(C(=O)NCC(=O)NC2CCC(C)CC2)c1 (centres undefined)	-1	-4	1	5	-4	9	·	·
O=C(/C=C/c1ccccc1Br)c1ccc2c(c1)OCO2	-5	-34	2	-22	3	-13	·	·
Cc1ccc(/C=C/C(O)=C2/C(=O)N(C)C3(C)CC2c2ccccc2O3)cc1 (centres undefined)	1	-10	10	10	-4	83*	42*	30
Cn1c(=O)c(Nc2ccc(Cl)cc2)c2c3c(cccc31)C(=O)c1ccccc1-2	0	4	-2	19	-2	51*	15	·
COc1ccc2cc3c(N)nn(C(=O)Cc4c[nH]c5ccccc45)c3nc2c1	-1	-4	10	45	-28	93*	98*	52*
O=C(O)CSc1ncnc2scc(-c3ccccc3)c12	0	6	4	-12	-3	4	·	·
Cc1cc(C)cc(OC(=O)CS(=O)c2ccc(C(F)(F)F)cc2[N+](=O)[O-])c1 (centres undefined)	0	14	18	-13	-26	50*	40*	55*
Cc1cccc(N2CCN(C(=O)c3cc4c(=O)n(C)c5ccccc5c4n3C)CC2C)c1 (centres undefined)	0	-17	10	-14	9	52*	17	·
Cc1ccccc1-n1nnnc1SCC(=O)c1c(N)n(C2CC2)c(=O)[nH]c1=O	·	13	2	-5	·	23	·	·
CC(=O)c1ccc(-n2c(C)c(C(C)=O)c3cc(O)ccc32)cc1	0	12	3	21	-18	62*	65*	48*
Cc1ccc2[nH]cc(C(=O)CCl)c2c1	1	-23	5	24	-81	82*	67*	58*
COc1ccc(CCNC(=O)c2cc3c(=O)n4ccccc4nc3n(Cc3ccco3)c2=N)cc1OC	1	-12	17	18	·	62*	41*	26
COc1ccc(-n2cnc3ccccc32)cc1	1	-31	-1	-4	-9	47	·	·
COC(=O)C(C)Oc1ccc(-c2nccc(-c3ccc(F)cc3)n2)cc1 (centres undefined)	-1	-12	6	-14	-1	-9	·	·
O=C(Nc1ccc2c(c1)OCO2)C1CCCN1C(=O)Nc1ccccc1 (centres undefined)	0	11	0	-2	4	-8	·	·
CCn1c2ccccc2c2cc(NS(=O)(=O)c3ccccc3C)ccc21	0	-21	7	40	-2	63*	47*	67*
COC(=O)c1c(C)n(-c2ccc(C)cc2)c2ccc(O)cc12	·	-5	9	9	·	53*	46*	55*
CCOC(=O)C1CCN(S(=O)(=O)c2ccc3c4c(cccc24)C(=O)N3CC)CC1	0	17	-3	-10	-1	37	·	·
CCCn1c(-c2ccccc2)cc(SC)c(C#N)c1=O	0	12	2	-1	-20	-22	·	·
SMILES	A1 inh	697 NFkB inh	NTR1 ag	Jurkat NFkB inh	Beta apoptosis	Mdm2 MdmX PPI	Mdm2 MdmX conf	FLuc counter
COc1cc(CN2CCC(C(=O)NCC(C)(C)CN(C)C)CC2)ccc1OCc1ccccc1	1	12	0	-4	·	92*	80*	71*
Cc1ccc(C)c(NC(=S)Nc2ccc(S(=O)(=O)Nc3ncccn3)cc2)c1	0	18	4	7	0	-12	·	·
COc1cc(OC)c2c(-c3ccccc3)cc(=O)oc2c1C(CCN1CCCCC1)c1ccc(N(C)C)cc1 (centres undefined)	-1	2	12	25	42	79*	16	·
N#C/C(=C\Nc1ccc2cn[nH]c2c1)c1nc(-c2ccc(Cl)cc2)cs1	-1	1	4	-4	64	50*	14	·
CN(C)S(=O)(=O)c1cccc(NC(=O)c2ccc3c(c2)S(=O)(=O)N=C2CCCCCN23)c1	0	19	0	1	·	25	·	·
Cc1ccccc1Nc1nc(N)nc(CCl)n1	1	-10	2	38	-6	94*	91*	40*
CCn1c(=O)c(CCC(=O)N2CCOCC2)c(C)c2c(C)nn(-c3ccccc3)c21	2	-10	1	-6	7	62*	33	·
CC(C(=O)NC(=O)NC1CCCCC1)N(C)CC(=O)Nc1ccc(F)c(F)c1F (centres undefined)	1	-20	-2	3	8	12	·	·
CCOC(=O)c1sc(NC(=O)CSc2nc3c(cc2C#N)CCCCC3)c(C#N)c1C	-1	-122	4	-18	6	72*	26	·
Nc1ccccc1Sc1c[nH]c2ccccc12	1	-27	1	-6	·	14	·	·
COC(=O)C1=C(C)N(Cc2ccccc2)C(=NCc2ccc(OC)cc2)N[C@H]1c1ccccc1	-2	8	5	3	4	65*	25	·

Source: PubChem
